# Like-named read-outs stand apart in the source and are kept apart here.
# Tests used:
# [1] = test system: AAK1; conditions: n = 1
# [2] = test system: ABL1-nonphosphorylated; conditions: n = 1
# [3] = test system: ABL1-phosphorylated; conditions: n = 1
# [4] = test system: ABL2; conditions: n = 1
# [5] = test system: ACVR1B; conditions: n = 1
# [6] = test system: ACVR1; conditions: n = 1
# [7] = test system: ACVR2A; conditions: n = 1
# [8] = test system: ACVR2B; conditions: n = 1
# [9] = test system: ACVRL1; conditions: n = 1
# [10] = test system: T1, ADCK3; conditions: n = 1
# T1 construct: gene CABC1
# [11] = test system: ADCK4; conditions: n = 1
# [12] = test system: AKT1; conditions: n = 1
# [13] = test system: AKT2; conditions: n = 1
# [14] = test system: AKT3; conditions: n = 1
# [15] = test system: ALK; conditions: n = 1
# [16] = test system: T2, AMPK-alpha1; conditions: n = 1
# T2 construct: gene PRKAA1
# [17] = test system: T3, AMPK-alpha2; conditions: n = 1
# T3 construct: gene PRKAA2
# [18] = test system: T4, p38-alpha;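 also: kd values determined as follow-up on hits from a single-replicate KINOMEscan panel screen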
# T4 construct: gene MAPK14
# [19] = concentration: 1 μM, replicates: in singlicate
# 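For %Inh in this document: KINOMEscan kinase panel screen.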
smiles,measurement,setting,value
Cl.Oc1ccc(-c2nc(-c3ccccc3)[nH]c2-c2ccncc2)cc1 [SB-428218],%Inh,[1]; [19],7%
same,%Inh,[2]; [19],72%
same,%Inh,[3]; [19],56%
same,%Inh,[4]; [19],30%
same,%Inh,[5]; [19],0%
same,%Inh,[6]; [19],7%
same,%Inh,[7]; [19],0%
same,%Inh,[8]; [19],13%
same,%Inh,[9]; [19],0%
same,%Inh,[10]; [19],5%
same,%Inh,[11]; [19],82%
same,%Inh,[12]; [19],0%
same,%Inh,[13]; [19],18%
same,%Inh,[14]; [19],0%
same,%Inh,[15]; [19],44%
same,%Inh,[16]; [19],0%
same,%Inh,[17]; [19],0%
C[C@@H]1CCCCN1c1cc(-c2ccc3c(N)n[nH]c3c2)nc(N)n1 [GSK2258759],Kd,[18],2100 nM
same,%Inh,[1]; [19],43%
same,%Inh,[2]; [19],0%
same,%Inh,[3]; [19],0%
same,%Inh,[4]; [19],0%
same,%Inh,[5]; [19],0%
same,%Inh,[6]; [19],24%
same,%Inh,[7]; [19],0%
same,%Inh,[8]; [19],0%
same,%Inh,[9]; [19],0%
same,%Inh,[10]; [19],14%
same,%Inh,[11]; [19],20%
same,%Inh,[12]; [19],0%
same,%Inh,[13]; [19],0%
same,%Inh,[14]; [19],0%
same,%Inh,[15]; [19],0%
same,%Inh,[16]; [19],0%
same,%Inh,[17]; [19],0%
COc1ccc(Nc2nccc(NCCNC(=O)Nc3ccccc3F)n2)cc1 [GSK1379901],%Inh,[1]; [19],80%
same,%Inh,[2]; [19],0%
same,%Inh,[3]; [19],1%
same,%Inh,[4]; [19],0%
same,%Inh,[5]; [19],0%
same,%Inh,[6]; [19],21%
same,%Inh,[7]; [19],0%
same,%Inh,[8]; [19],0%
same,%Inh,[9]; [19],0%
same,%Inh,[10]; [19],15%
same,%Inh,[11]; [19],25%
same,%Inh,[12]; [19],0%
same,%Inh,[13]; [19],0%
same,%Inh,[14]; [19],0%
same,%Inh,[15]; [19],48%
same,%Inh,[16]; [19],0%
same,%Inh,[17]; [19],0%
COc1ccc(C2=C(Nc3cccc(C(=O)O)c3)C(=O)NC2=O)cc1 [SB-390765],%Inh,[1]; [19],4%
same,%Inh,[2]; [19],35%
same,%Inh,[3]; [19],0%
same,%Inh,[4]; [19],1%
same,%Inh,[5]; [19],7%
same,%Inh,[6]; [19],100%
same,%Inh,[7]; [19],0%
same,%Inh,[8]; [19],0%
same,%Inh,[9]; [19],1%
same,%Inh,[10]; [19],0%
same,%Inh,[11]; [19],0%
same,%Inh,[12]; [19],1%
same,%Inh,[13]; [19],0%
same,%Inh,[14]; [19],14%
same,%Inh,[15]; [19],2%
same,%Inh,[16]; [19],23%
same,%Inh,[17]; [19],2%
Cc1cccc(-c2nc(C)cc(Nc3ccncc3)n2)n1 [GSK257997],%Inh,[1]; [19],99.8%
same,%Inh,[2]; [19],0%
same,%Inh,[3]; [19],0%
same,%Inh,[4]; [19],6%
same,%Inh,[5]; [19],78%
same,%Inh,[6]; [19],15%
same,%Inh,[7]; [19],0%
same,%Inh,[8]; [19],7%
same,%Inh,[9]; [19],0%
same,%Inh,[10]; [19],18%
same,%Inh,[11]; [19],24%
same,%Inh,[12]; [19],0%
same,%Inh,[13]; [19],3%
same,%Inh,[14]; [19],0%
same,%Inh,[15]; [19],20%
same,%Inh,[16]; [19],3%
same,%Inh,[17]; [19],12%
CC1=C(C(=O)Nc2cc3cn[nH]c3cc2F)C(c2ccc(C(F)(F)F)cc2)CC(=O)N1 (centres unmarked) [GSK429286],%Inh,[1]; [19],0%
same,%Inh,[2]; [19],0%
same,%Inh,[3]; [19],0%
same,%Inh,[4]; [19],19%
same,%Inh,[5]; [19],0%
same,%Inh,[6]; [19],0%
same,%Inh,[7]; [19],83%
same,%Inh,[8]; [19],0%
same,%Inh,[9]; [19],0%
same,%Inh,[10]; [19],11%
same,%Inh,[11]; [19],11%
same,%Inh,[12]; [19],0%
same,%Inh,[13]; [19],20%
same,%Inh,[14]; [19],0%
same,%Inh,[15]; [19],29%
same,%Inh,[16]; [19],23%
same,%Inh,[17]; [19],19%
Cc1ccc(NC(=O)Nc2cccc(C(F)(F)F)c2)cc1 [GSK955403],%Inh,[1]; 1 µM,26%
same,%Inh,[2]; 1 µM,49%
same,%Inh,[3]; 1 µM,23%
same,%Inh,[4]; 1 µM,3%
same,%Inh,[5]; 1 µM,85%
same,%Inh,[6]; 1 µM,10%
same,%Inh,[7]; 1 µM,2%
same,%Inh,[8]; 1 µM,0%
same,%Inh,[9]; 1 µM,0%
same,%Inh,[10]; 1 µM,5%
same,%Inh,[11]; 1 µM,0%
same,%Inh,[12]; 1 µM,12%
same,%Inh,[13]; 1 µM,3%
same,%Inh,[14]; 1 µM,0%
same,%Inh,[15]; 1 µM,0%
same,%Inh,[16]; 1 µM,0%
same,%Inh,[17]; 1 µM,0%
Cc1c(Cn2ccn3c(=O)cc(N4CCOCC4)nc23)cccc1C(F)(F)F [GSK2289044],%Inh,[1]; [19],16%
same,%Inh,[2]; [19],0%
same,%Inh,[3]; [19],0%
same,%Inh,[4]; [19],0%
same,%Inh,[5]; [19],0%
same,%Inh,[6]; [19],3%
same,%Inh,[7]; [19],0%
same,%Inh,[8]; [19],0%
same,%Inh,[9]; [19],0%
same,%Inh,[10]; [19],32%
same,%Inh,[11]; [19],0%
same,%Inh,[12]; [19],0%
same,%Inh,[13]; [19],19%
same,%Inh,[14]; [19],86%
same,%Inh,[15]; [19],5%
same,%Inh,[16]; [19],23%
same,%Inh,[17]; [19],17%
Cc1cccc(-c2nc(-c3ccc(S(C)(=O)=O)cc3)sc2-c2ccnc(NCCc3ccccc3)c2)c1,Kd,[18],1900 nM
same,%Inh,[1]; [19],12%
same,%Inh,[2]; [19],90.7%
same,%Inh,[3]; [19],21%
same,%Inh,[4]; [19],0%
same,%Inh,[5]; [19],8%
same,%Inh,[6]; [19],0%
same,%Inh,[7]; [19],0%
same,%Inh,[8]; [19],3%
same,%Inh,[9]; [19],0%
same,%Inh,[10]; [19],0%
same,%Inh,[11]; [19],12%
same,%Inh,[12]; [19],14%
same,%Inh,[13]; [19],6%
same,%Inh,[14]; [19],12%
same,%Inh,[15]; [19],0%
same,%Inh,[16]; [19],0%
same,%Inh,[17]; [19],17%
COc1cc2ncn(-c3cc(OCC4CCCO4)c(C(N)=O)s3)c2cc1OC (centres unmarked) [GSK204607],%Inh,[1]; [19],17%
same,%Inh,[2]; [19],0%
same,%Inh,[3]; [19],0%
same,%Inh,[4]; [19],0%
same,%Inh,[5]; [19],0%
same,%Inh,[6]; [19],46%
same,%Inh,[7]; [19],0%
same,%Inh,[8]; [19],0%
same,%Inh,[9]; [19],0%
same,%Inh,[10]; [19],23%
same,%Inh,[11]; [19],12%
same,%Inh,[12]; [19],0%
same,%Inh,[13]; [19],0%
same,%Inh,[14]; [19],0%
same,%Inh,[15]; [19],0%
same,%Inh,[16]; [19],0%
same,%Inh,[17]; [19],2%
Cn1ccc2ncnc(Oc3ccc(NC(=O)Nc4ccccc4)cc3)c21,%Inh,[1]; [19],0%
same,%Inh,[2]; [19],26%
same,%Inh,[3]; [19],0%
same,%Inh,[4]; [19],0%
same,%Inh,[5]; [19],0%
same,%Inh,[6]; [19],0%
same,%Inh,[7]; [19],0%
same,%Inh,[8]; [19],0%
same,%Inh,[9]; [19],0%
same,%Inh,[10]; [19],12%
same,%Inh,[11]; [19],5%
same,%Inh,[12]; [19],13%
same,%Inh,[13]; [19],0%
same,%Inh,[14]; [19],0%
same,%Inh,[15]; [19],0%
same,%Inh,[16]; [19],0%
same,%Inh,[17]; [19],2%
Fc1cc(Cl)ccc1Nc1ccnc2cc(I)ccc12 [GW551191],%Inh,[1]; [19],11%
same,%Inh,[2]; [19],22%
same,%Inh,[3]; [19],26%
same,%Inh,[4]; [19],29%
same,%Inh,[5]; [19],0%
same,%Inh,[6]; [19],54%
same,%Inh,[7]; [19],0%
same,%Inh,[8]; [19],85%
same,%Inh,[9]; [19],5%
same,%Inh,[10]; [19],0%
same,%Inh,[11]; [19],23%
same,%Inh,[12]; [19],0%
same,%Inh,[13]; [19],18%
same,%Inh,[14]; [19],58%
same,%Inh,[15]; [19],29%
same,%Inh,[16]; [19],0%
same,%Inh,[17]; [19],0%
